PubChem BioAssay (NCI)
The panel holds about 83,000 compounds, 20% with a hit somewhere; the sample as a whole holds those more often.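 Cell lines were cultured in 96-well plates, exposed to a single compound concentration, and assessed for percent growth 48 hours later.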 A number with no mark means an inactive call. Activity calls are given as the source filed them. The calls were made as follows: active = growth percent below 10; inactive = the rest.

system: TK-10 renal; assay: NCI-60 one-dose screen, 48 h (100 = growth as untreated, 0 = no growth, -100 = all killed); conditions: 10 µM unless noted

| Structure (SMILES) | growth |
| --- | --- |
| Cc1c(CN)cc(-c2ccc(Cl)cc2)n1-c1ccccc1 | 66.3% |
| O=C1Nc2ccccc2C1(c1c[nH]c2ccccc12)c1c[nH]c2ccccc12 | -10.1% (active) |
| CCn1c(-c2cc3c([nH]c4ccccc43)c(-c3cccc(O)c3)n2)n[nH]c1=S | 9.38% (active) |
| CCN(CC)c1ccc(/C=N/NC(=O)Cc2ccc(Nc3ccnc(C(F)(F)F)c3)cc2)c(O)c1 | 35.4% |
| COc1ccc2c(c1)c(-c1nc(-c3c[nH]c4ncccc34)cs1)cn2CCCN1CCOCC1 | 51.5% |
| CNC(C)[C@H]1CCC2C3CC=C4C(=O)[C@@H](NC(=O)C=C(C)C)CC[C@]4(C)C3CC[C@@]21C (some centres undefined) | 60.1% |
| CN(Cc1ccccc1)c1nc(Cl)c(C2CC(c3ccccc3)=NN2c2ccccc2)s1 (centres undefined) | 115% |
| N#CC1=C(N)Oc2ccc3ccccc3c2C1c1ccc([N+](=O)[O-])cc1 (centres undefined) | 156% |
| COc1ccc(C(=O)Cn2c(C(=O)c3ccc(OC)cc3)nc3ccccc32)cc1 | 51.5% |
| CC1C(/C=N/NC(N)=S)C(C#N)(C#N)C1(C#N)C#N (centres undefined) | 118% |
| O=C(Cc1ccc(/C=C/C(=O)c2ncc[nH]2)cc1)Nc1cc(C(F)(F)F)cc(C(F)(F)F)c1 | 115% |
| CCOC(=O)c1ccccc1-c1c2ccc(=[N+](C)C)cc-2oc2cc(N(C)C)ccc12 | 32% |
| CCN1C(=O)N(CC)C2C1NN=c1s/c(=C\c3ccc(C(F)(F)F)cc3)c(=O)n12 (centres undefined) | 59.7% |
| Cc1nn(-c2ccccc2)c(N)c1N=C1NC(=O)/C(=C/c2ccc(Br)cc2)S1 | 106% |
| O=C(c1c[nH]c2ccccc12)c1n[nH]c(=S)n1-c1cccc(Br)c1 | 106% |
| Cc1ccc(/C=C/C(=O)Nc2ncc(Cc3ccc(F)cc3)s2)o1 | 61.9% |
| O=C1/C(=C\c2cccc3nccnc23)SC(=S)N1CCc1ccc(O)cc1 | 121% |
| COc1cccc(/C=C/C(=O)c2cccc(Nc3nc(Nc4ccccc4)nc(Nc4ccccc4)n3)c2)c1 | 77.5% |
| C=C1C(=O)O[C@H]2[C@H]1CC/C(COC(=O)c1cc3cc(Cl)ccc3[nH]1)=C\CC[C@@]1(C)O[C@@H]21 | -99.3% (active) |
| COc1ccc(Cn2cc(C(=O)N=Nc3c(O)[nH]c4c(C)cccc34)nn2)cc1 | 56.1% |
| NC(=O)c1cnc(Nc2cccc(N)c2)nc1NCCCNC(=O)C1CCC1 | 32.1% |
| CC1=C2[C@@H](CC1)[C@]1(C)O[C@@](C3CCCCC3)(C[C@H]1OC(=O)CO)[C@H]2OC(=O)/C=C/c1ccccc1 | 97.6% |
| O=C(Nc1cnc(Nc2ccc(N3CCOCC3)nc2)nc1Oc1ccc(C(F)(F)F)cc1)c1ccncc1 | 107% |
| Cc1c2cccnc2c(C)c2c1c1cc(CO)ccc1n2C | 26.7% |
| CCN1CCN(CC(=O)Nc2ccc(-c3cn4c(n3)sc3cc(Oc5ccnc(C(=O)NC)c5)ccc34)cc2)CC1 | 89.5% |
| COc1cc(OC)c2sc(-c3ccc(-n4cncc4-c4cc(OC)c(OC)c(OC)c4)cc3)nc2c1 | 66.1% |
| Ic1ccccc1I | 105% |
| CCC1S/C(=N\N=C(\C)c2cc3cc(Cl)ccc3o2)N(c2ccccc2)C1=O (centres undefined) | 88% |
| CN(CCCNC(=O)CCOCCOCCOCCNC(=O)Cc1ccc2ccc3cccc4ccc1c2c34)CCCNc1cc(-c2ccc3ccccc3c2)nc2ccccc12 | -84.2% (active) |

system: ACHN renal; assay: as above; conditions: 10 µM unless noted

| Structure (SMILES) | growth |
| --- | --- |
| CC1(C)[C@@H](O[C@@H]2OC[C@@H](O[C@@H]3O[C@H](CO)[C@@H](O)[C@H](O)[C@H]3O[C@@H]3OC[C@@H](O)[C@H](O)[C@H]3O)[C@H](O)[C@H]2O[C@@H]2O[C@H](CO)[C@@H](O)[C@H](O)[C@H]2O)CC[C@]2(C)[C@H]3CC[C@]45OC[C@@]6(CC[C@](C)(C=O)C[C@H]64)[C@H](O)C[C@@]5(C)[C@]3(C)CC[C@@H]12 | -93.7% (active) |
| O=C(CCl)NNc1nccc(Nc2ccc(S(=O)(=O)Nc3ccncc3)cc2)n1 | 37.7% |
| CS(=O)(=O)Nc1cc(-c2ccc3ncc(C#N)c(Nc4ccc(F)c(Cl)c4)c3c2)cnc1Cl | 10.2% |
| Cc1[nH]c(C2CC(c3ccc(C(F)(F)F)c(F)c3)=NN2c2ccccc2)c(C)c1C(=O)NCC(F)(F)F (centres undefined) | 95.8% |
| O=P(O)(O)OCC1OC(n2cnc3c(NCc4ccco4)ncnc32)C(O)C1O (centres undefined) | 4.1% (active) |
| C=CN(C(=O)N1CCN(c2cc3c(cc2F)c(=O)c(C(=O)O)cn3C2CC2)CC1)c1nc(-c2ccc(OC)cc2)cs1 | 23.6% |
| CC(=O)Oc1ccc(OC(C)=O)c2ccccc12 | 75.7% |
| O=C1c2ccccc2C(=O)c2c1cc1c(c2[N+](=O)[O-])OCO1 | -18.6% (active) |
| Cc1cccc2c1C[C@@]1(C2=O)C(c2ccc(C(C)(C)C)cc2)=NOS1=O (some centres undefined) | 108% |
| COc1cccc(Nc2ncnc3cc(NC(=O)CCl)ccc23)c1 | -97.6% (active) |
| NC(N)=NS(=O)(=O)c1ccc(NC2=C(I)C(=O)c3ncccc3C2=O)cc1 | 93.2% |
| Cc1c(CN)cc(-c2ccc(Cl)cc2)n1-c1ccccc1 | 74.7% |
| O=C1Nc2ccccc2C1(c1c[nH]c2ccccc12)c1c[nH]c2ccccc12 | 1.55% (active) |
| CCn1c(-c2cc3c([nH]c4ccccc43)c(-c3cccc(O)c3)n2)n[nH]c1=S | 61.1% |
| CCN(CC)c1ccc(/C=N/NC(=O)Cc2ccc(Nc3ccnc(C(F)(F)F)c3)cc2)c(O)c1 | 19.4% |
| COc1ccc2c(c1)c(-c1nc(-c3c[nH]c4ncccc34)cs1)cn2CCCN1CCOCC1 | 14.5% |
| CNC(C)[C@H]1CCC2C3CC=C4C(=O)[C@@H](NC(=O)C=C(C)C)CC[C@]4(C)C3CC[C@@]21C (some centres undefined) | 26% |
| CN(Cc1ccccc1)c1nc(Cl)c(C2CC(c3ccccc3)=NN2c2ccccc2)s1 (centres undefined) | 102% |
| N#CC1=C(N)Oc2ccc3ccccc3c2C1c1ccc([N+](=O)[O-])cc1 (centres undefined) | 76.8% |
| COc1ccc(C(=O)Cn2c(C(=O)c3ccc(OC)cc3)nc3ccccc32)cc1 | 43.8% |

| Structure (SMILES) | growth |
| --- | --- |
| CC1C(/C=N/NC(N)=S)C(C#N)(C#N)C1(C#N)C#N (centres undefined) | 103% |
| O=C(Cc1ccc(/C=C/C(=O)c2ncc[nH]2)cc1)Nc1cc(C(F)(F)F)cc(C(F)(F)F)c1 | 105% |
| CCOC(=O)c1ccccc1-c1c2ccc(=[N+](C)C)cc-2oc2cc(N(C)C)ccc12 | 6.36% (active) |
| CCN1C(=O)N(CC)C2C1NN=c1s/c(=C\c3ccc(C(F)(F)F)cc3)c(=O)n12 (centres undefined) | 27.6% |
| Cc1nn(-c2ccccc2)c(N)c1N=C1NC(=O)/C(=C/c2ccc(Br)cc2)S1 | 88.5% |
| O=C(c1c[nH]c2ccccc12)c1n[nH]c(=S)n1-c1cccc(Br)c1 | 100% |
| Cc1ccc(/C=C/C(=O)Nc2ncc(Cc3ccc(F)cc3)s2)o1 | 56.3% |
| O=C1/C(=C\c2cccc3nccnc23)SC(=S)N1CCc1ccc(O)cc1 | 97.3% |
| COc1cccc(/C=C/C(=O)c2cccc(Nc3nc(Nc4ccccc4)nc(Nc4ccccc4)n3)c2)c1 | 86% |
| C=C1C(=O)O[C@H]2[C@H]1CC/C(COC(=O)c1cc3cc(Cl)ccc3[nH]1)=C\CC[C@@]1(C)O[C@@H]21 | -89.2% (active) |
| COc1ccc(Cn2cc(C(=O)N=Nc3c(O)[nH]c4c(C)cccc34)nn2)cc1 | 38.2% |
| NC(=O)c1cnc(Nc2cccc(N)c2)nc1NCCCNC(=O)C1CCC1 | 49.5% |
| CC1=C2[C@@H](CC1)[C@]1(C)O[C@@](C3CCCCC3)(C[C@H]1OC(=O)CO)[C@H]2OC(=O)/C=C/c1ccccc1 | 3.28% (active) |
| O=C(Nc1cnc(Nc2ccc(N3CCOCC3)nc2)nc1Oc1ccc(C(F)(F)F)cc1)c1ccncc1 | 98.9% |
| Cc1c2cccnc2c(C)c2c1c1cc(CO)ccc1n2C | 13.9% |
| CCN1CCN(CC(=O)Nc2ccc(-c3cn4c(n3)sc3cc(Oc5ccnc(C(=O)NC)c5)ccc34)cc2)CC1 | 73.2% |
| COc1cc(OC)c2sc(-c3ccc(-n4cncc4-c4cc(OC)c(OC)c(OC)c4)cc3)nc2c1 | 70.2% |
| Ic1ccccc1I | 104% |
| CCC1S/C(=N\N=C(\C)c2cc3cc(Cl)ccc3o2)N(c2ccccc2)C1=O (centres undefined) | 103% |
| CN(CCCNC(=O)CCOCCOCCOCCNC(=O)Cc1ccc2ccc3cccc4ccc1c2c34)CCCNc1cc(-c2ccc3ccccc3c2)nc2ccccc12 | -78.8% (active) |
